Where “and” joins values, the source holds several entries; their conditions need not be identical. Identical values can stand only once. Results filed as inconclusive are left out. Calls of active or inactive are those of the source.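 Rule for the calls, unless noted: active = compounds whose cell count with miR-34 switched on is under 0.7 times the count with it off; inactive = the rest.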 Peptide text beside a SMILES is read from it.
Columns and labels:
[1] = growth inhibition of DIPG cells – cell-based, MIPE4.0 library, CellTiter-Glo luminescence, qHTS (AID 1347066; cut-off not given, nearly all actives have AC50 up to about 30 µM;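 note: cells exposed to compound for 48 hours before readout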); conditions: SU-DIPG-VI viability, CellTiter-Glo ATP luminescence
[2] = JHH-DIPG-1 glioma cell viability, MIPE5.0 library, CellTiter-Glo luminescence, qHTS (AID 1347067; cut-off not given, nearly all actives have AC50 up to about 26 µM;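 note: cells exposed to compound for 48 hours before readout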); conditions: JHH-DIPG-1 glioma viability, CellTiter-Glo ATP luminescence
[3] = growth inhibition of DIPG cells – cell-based, MIPE5.0 library, qHTS (AID 1347068; cut-off not given, nearly all actives have IC50 up to about 30 µM;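 for IC50: cells exposed to compound for 48 hours before viability readout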); conditions: SU-DIPG-XXV viability
[4] = viability loss with induced miR-34 in A549 – imaging, A549 dox-inducible miR-34, nuclei and caspase counts, primary screen (AID 1347080); conditions: A549 miR-34 inducible, Hoechst nuclei count, 48 h
[5] = MELAS cybrid and Rieske KO viability enhancers – cell-based, MELAS cybrids, Rieske KO mouse fibroblasts, CellTiter-Glo, primary screen (AID 1508586;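 active = mean z-score across replicates of 1.96 or higher in either the MELAS or the Rieske mutant cell line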;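 note: z relative to plate mean and SD of compound and empty wells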); conditions: low glucose
[6] = target: NAD(+) hydrolase SARM1 (Homo sapiens) (UniProt Q6SZW1); assay: blocking NAD cleavage by SARM1 SAM-TIR – cell lysate, NAD-Glo luminescence (AID 1508614;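 active = compound whose remaining NAD level is above about 45 nM, limit read from the data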;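 note: higher remaining NAD means stronger inhibition of SARM1 NADase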); conditions: SAM-TIR HEK293T lysate NADase, at 1 µM, stronger effect = higher value
[7] = target: Mitogen-activated protein kinase 7 (Homo sapiens) (UniProt Q13164); assay: Gal4-ERK5 driven luciferase induction – cell-based, HTS, primary screen (AID 1508626;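 active = luciferase signal above three times the same-plate solvent-only control wells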;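 note: luciferase driven by Gal4-ERK5 fusion binding five Gal4 sites before minimal TATA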); conditions: HeLa Gal4-ERK5 transactivation, 18 h, at 5 µM, stronger effect = higher value
[8] = blockers of cellular phospholipid synthesis – cell-based, LOPAC library, screen 4, primary screen (AID 1347384; call rule not given here); conditions: animal cells, phospholipid biosynthesis inhibition screen; at 10 µM
[9] = galactose survival enhancers in mitochondrial complex I cybrids – cell-based, galactose medium, ATP luminescence, primary screen (AID 1645843;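 active = z-score of at least 1.8 in each of two replicates, scored against plate mean and spread of sample wells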;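 note: positive z means more ATP and so rescue of galactose-driven cybrid death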); conditions: complex I mutant cybrid cells, 72 h, stronger effect = higher value
[10] = viability loss in pontine glioma line – cell-based, SU-DIPG-XXV, MIPE5.0, CellTiter-Glo, qHTS, dose response (AID 1347065; cut-off not given, nearly all actives have AC50 up to about 26 µM;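 note: cells exposed to compound for 48 hours before ATP readout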); conditions: CellTiter-Glo ATP luminescence
[11] = chitosan synthesis blockers in C. neoformans – flow cytometry, Cibacron Brilliant Red staining (AID 1347148; call rule not given here;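 note: compound exposure lasted three days at 37 degrees C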); conditions: Cryptococcus neoformans chitosan, stronger effect = lower value; at 10 µM unless noted
[12] = stronger effect = lower value, cell number ratio, induced over uninduced
[13] = measured here: relative caspase fold change +Dox/-Dox
[14] = measured here: total cells with miR-34 induction, stronger effect = lower value
[15] = measured here: total cells without miR-34 induction
[16] = MELAS cybrid survival, CellTiter-Glo 48 h, stronger effect = higher value
[17] = Rieske KO mouse fibroblast survival, CellTiter-Glo 72 h

Sequence of Mitogen-activated protein kinase 7 (Homo sapiens) (Q13164 whole entry, looked up, the tested form may be a part): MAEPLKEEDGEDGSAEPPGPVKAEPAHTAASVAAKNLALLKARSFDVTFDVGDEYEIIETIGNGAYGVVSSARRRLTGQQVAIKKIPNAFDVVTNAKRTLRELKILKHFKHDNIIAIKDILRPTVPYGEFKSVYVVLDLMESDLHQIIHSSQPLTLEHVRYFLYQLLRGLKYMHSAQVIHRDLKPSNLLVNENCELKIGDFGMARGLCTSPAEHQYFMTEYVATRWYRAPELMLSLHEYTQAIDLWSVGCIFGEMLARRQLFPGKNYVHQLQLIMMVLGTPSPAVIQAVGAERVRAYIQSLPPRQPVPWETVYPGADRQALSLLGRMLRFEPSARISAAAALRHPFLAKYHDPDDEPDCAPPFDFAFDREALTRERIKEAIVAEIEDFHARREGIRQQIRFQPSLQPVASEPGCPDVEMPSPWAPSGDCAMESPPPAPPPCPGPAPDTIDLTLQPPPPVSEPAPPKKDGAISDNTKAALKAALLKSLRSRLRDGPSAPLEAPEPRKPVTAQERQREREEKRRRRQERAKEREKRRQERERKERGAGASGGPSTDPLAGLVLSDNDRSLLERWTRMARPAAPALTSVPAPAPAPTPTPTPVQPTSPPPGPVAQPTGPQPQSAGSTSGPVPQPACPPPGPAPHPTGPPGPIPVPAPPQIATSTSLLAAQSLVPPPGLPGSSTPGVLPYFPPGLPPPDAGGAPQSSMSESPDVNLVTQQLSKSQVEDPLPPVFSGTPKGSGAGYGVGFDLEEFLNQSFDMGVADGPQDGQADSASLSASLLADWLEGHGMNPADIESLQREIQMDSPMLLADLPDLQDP
Sequence of NAD(+) hydrolase SARM1 (Homo sapiens) (Q6SZW1 whole entry, looked up, the tested form may be a part): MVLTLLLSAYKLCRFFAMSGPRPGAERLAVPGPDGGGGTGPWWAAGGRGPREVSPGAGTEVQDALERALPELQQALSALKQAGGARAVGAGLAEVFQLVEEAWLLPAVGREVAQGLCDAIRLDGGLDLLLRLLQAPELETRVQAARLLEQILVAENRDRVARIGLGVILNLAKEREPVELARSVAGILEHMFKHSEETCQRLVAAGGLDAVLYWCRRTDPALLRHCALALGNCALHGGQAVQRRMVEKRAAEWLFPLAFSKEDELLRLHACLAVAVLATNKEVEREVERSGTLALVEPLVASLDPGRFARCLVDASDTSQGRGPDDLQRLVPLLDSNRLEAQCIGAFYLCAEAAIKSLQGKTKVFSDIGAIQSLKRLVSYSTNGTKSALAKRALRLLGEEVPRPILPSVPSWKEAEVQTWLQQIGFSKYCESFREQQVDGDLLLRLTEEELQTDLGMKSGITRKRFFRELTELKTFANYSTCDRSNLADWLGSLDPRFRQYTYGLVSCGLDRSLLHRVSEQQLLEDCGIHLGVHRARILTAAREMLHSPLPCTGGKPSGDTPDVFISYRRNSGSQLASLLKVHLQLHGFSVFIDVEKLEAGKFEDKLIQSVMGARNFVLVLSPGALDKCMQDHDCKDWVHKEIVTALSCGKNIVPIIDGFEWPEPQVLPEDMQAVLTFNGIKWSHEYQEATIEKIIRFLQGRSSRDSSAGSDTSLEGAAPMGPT

What does the source list for `CC1=CC(=O)c2ccccc2C1=O`?
AC50 [1]: 8.33 µM (active); AC50 [2]: 33.2 µM (active); outcome [3]: inactive; fold change [4, 12]: 1.24 (inactive) and 1.04 (inactive) and 1.27 (inactive); fold change [4, 13]: 0.813 and 0.493 and 0.646; cell count [4, 14]: 1500 and 4940 and 494; cell count [4, 15]: 1210 and 4760 and 388; z-score [5, 16]: -0.194 (inactive); z-score [5, 17]: -1.25; remaining NAD [6]: 10 nM (inactive); luciferase signal [7]: 128 AU (inactive)

For `O=C1N(c2ccccc2)c2ccccc2C1(Cc1ccncc1)Cc1ccncc1`, which outcome [1] is on record?
Its outcome is “inactive”.

What about the outcome [2] of the same molecule?
The outcome was “inactive”.

What about the outcome [3] of the same molecule?
Its outcome is “inactive”.

And the fold change [4, 12]?
The fold change was 1.1 (inactive) and 0.81 (inactive) and 0.995 (inactive).

What about the fold change [4, 13] of the same molecule?
Its fold change is 1.28 and 1.84 and 1.46.

What about the cell count [4, 14] of the same molecule?
Its cell count is 10000 and 7730 and 7820.

And the cell count [4, 15]?
Its cell count is 9180 and 9540 and 7860.

And the outcome [8]?
The outcome was “inactive”.

And the z-score [9]?
Its z-score is -0.165 (inactive) and 0.43 (inactive) and -0.3 (inactive).

Which results are given for `COC(=O)[C@H](Cc1ccccc1)NC(=O)[C@@H](N)CC(=O)O` (H-Asp-Phe-OMe)?
outcome [1]: inactive; outcome [2]: inactive; fold change [4, 12]: 0.869 (inactive); fold change [4, 13]: 2.93; cell count [4, 14]: 11000; cell count [4, 15]: 12600; remaining NAD [6]: 10 nM (inactive); luciferase signal [7]: 36 AU (inactive)

Which outcome [10] does the source give for `C#C[C@]1(O)CC[C@H]2[C@@H]3[C@H](C)CC4=C(CCC(=O)C4)[C@H]3CC[C@@]21C` here?
Its outcome is “inactive”.

What about the outcome [3] of the same molecule?
The outcome was “inactive”.

What about the fold change [4, 12] of the same molecule?
Its fold change is 0.908 (inactive) and 0.883 (inactive).

What about the fold change [4, 13] of the same molecule?
The fold change was 0.948 and 1.2.

What about the cell count [4, 14] of the same molecule?
The cell count was 5910 and 8230.

What about the cell count [4, 15] of the same molecule?
Its cell count is 6510 and 9320.

What about the z-score [5, 16] of the same molecule?
The z-score was 0.727 (inactive) and 0.175 (inactive).

And the z-score [5, 17]?
Its z-score is 0.291 and -0.0373.

And the remaining NAD [6]?
The remaining NAD was 10 nM (inactive).

What about the z-score [9] of the same molecule?
The z-score was -0.015 (inactive).

Which results are given for `C/C=C(/C(=C/C)c1ccc(O)cc1)c1ccc(O)cc1`?
outcome [1]: inactive; AC50 [2]: 20.9 µM (active); IC50 [3]: 23.5 µM (active); fold change [4, 12]: 0.888 (inactive) and 0.901 (inactive); fold change [4, 13]: 1.32 and 1.91; cell count [4, 14]: 7250 and 10300; cell count [4, 15]: 8160 and 11500; z-score [5, 16]: -1.21 (inactive); z-score [5, 17]: -1.14; remaining NAD [6]: 10 nM (inactive); luciferase signal [7]: 72 AU (inactive)

Which outcome [1] does the source give for `COc1ccccc1N1CCN(CC(O)COc2cccc3ccccc23)CC1` (stereo unspecified) here?
Its outcome is “inactive”.

What about the outcome [2] of the same molecule?
Its outcome is “inactive”.

And the outcome [3]?
The outcome was “inactive”.

What about the outcome [8] of the same molecule?
The outcome was “inactive”.

What about the remaining NAD [6] of the same molecule?
Its remaining NAD is 10 nM (inactive).

What does the source list for `COc1ncnc(NS(=O)(=O)c2ccc(N)cc2)c1OC`?
outcome [1]: inactive; outcome [2]: inactive; outcome [3]: inactive; fold change [4, 12]: 0.905 (inactive) and 0.917 (inactive) and 0.89 (inactive); fold change [4, 13]: 0.874 and 2.12 and 1.28; cell count [4, 14]: 9490 and 11800 and 9350; cell count [4, 15]: 10500 and 12900; z-score [5, 16]: 0.681 (inactive) and -0.67 (inactive); z-score [5, 17]: 0.678 and -1.38; remaining NAD [6]: 10 nM (inactive); z-score [9]: -0.18 (inactive)

Which results are given for `O=C1CCc2ccc(OCCCCN3CCN(c4cccc(Cl)c4Cl)CC3)cc2N1`?
AC50 [10]: 13.2 µM (active); z-score [5, 16]: -0.393 (inactive) and -1.22 (inactive) and -0.905 (inactive); z-score [5, 17]: 0.269 and 1.31 and -0.2; remaining NAD [6]: 10 nM (inactive); z-score [9]: -1.88 (inactive) and -2.22 (inactive)

Which results are given for `CCC(=O)O[C@]1(C(=O)SCF)[C@H](C)C[C@H]2[C@@H]3C[C@H](F)C4=CC(=O)C=C[C@]4(C)[C@@]3(F)[C@@H](O)C[C@@]21C`?
outcome [1]: inactive; outcome [2]: inactive; outcome [3]: inactive; fold change [4, 12]: 0.882 (inactive) and 0.864 (inactive); fold change [4, 13]: 0.631 and 0.861; cell count [4, 14]: 6550 and 5840; cell count [4, 15]: 7420 and 6760; z-score [5, 16]: 0.444 (inactive); z-score [5, 17]: 0.72; remaining NAD [6]: 10 nM (inactive); z-score [9]: 0.435 (inactive)

Which outcome [1] does the source give for `CC(C)(C)NC(=O)[C@H]1CC[C@H]2[C@@H]3CC[C@H]4NC(=O)C=C[C@]4(C)[C@H]3CC[C@]12C` here?
Its outcome is “inactive”.

And the outcome [2]?
The outcome was “inactive”.

And the outcome [3]?
Its outcome is “inactive”.

And the fold change [4, 12]?
Its fold change is 0.927 (inactive) and 0.774 (inactive).

And the fold change [4, 13]?
The fold change was 1.11 and 2.31.

And the cell count [4, 14]?
The cell count was 8640 and 8130.

What about the cell count [4, 15] of the same molecule?
Its cell count is 9320 and 10500.

What about the z-score [5, 16] of the same molecule?
Its z-score is 0.136 (inactive) and 0.187 (inactive).

What about the z-score [5, 17] of the same molecule?
The z-score was 0.621 and 0.926.

What about the remaining NAD [6] of the same molecule?
Its remaining NAD is 10 nM (inactive).

What about the z-score [9] of the same molecule?
The z-score was 0.465 (inactive).

For `CN1CCC(=C2c3ccccc3C=Cc3ccccc32)CC1`, which outcome [1] is on record?
The outcome was “inactive”.

And the outcome [2]?
The outcome was “inactive”.

What about the outcome [3] of the same molecule?
The outcome was “inactive”.

What about the outcome [8] of the same molecule?
The outcome was “inactive”.

And the z-score [5, 16]?
Its z-score is -0.307 (inactive) and -0.043 (inactive) and -1.41 (inactive).

And the z-score [5, 17]?
The z-score was -0.028 and 0.523 and -1.01.

And the remaining NAD [6]?
The remaining NAD was 10 nM (inactive).

And the luciferase signal [7]?
The luciferase signal was 20 AU (inactive).

With `COc1cc(/C=C/C(=O)CC(=O)/C=C/c2ccc(O)c(OC)c2)ccc1O` as the molecule, how does the AC50 [10] read?
The AC50 was 20.9 µM (active).

What about the fold change [4, 12] of the same molecule?
Its fold change is 0.955 (inactive).

What about the fold change [4, 13] of the same molecule?
Its fold change is 1.47.

What about the cell count [4, 14] of the same molecule?
Its cell count is 6170.

What about the cell count [4, 15] of the same molecule?
Its cell count is 6460.

And the fold fluorescence [11]?
Its fold fluorescence is 8.92 [at 135.7 µM] (inactive).

And the luciferase signal [7]?
The luciferase signal was 44 AU (inactive).

With `CCCOc1ccc2nc(NC(=O)OC)[nH]c2c1` as the molecule, how does the AC50 [10] read?
The AC50 was 0.235 µM (active).

What about the AC50 [2] of the same molecule?
Its AC50 is 0.295 µM (active).

And the fold change [4, 12]?
The fold change was 1.06 (inactive) and 1 (inactive).

And the fold change [4, 13]?
The fold change was 1.87 and 1.28.

And the cell count [4, 14]?
Its cell count is 2370 and 1800.

And the cell count [4, 15]?
Its cell count is 2250 and 1790.

What about the z-score [5, 16] of the same molecule?
Its z-score is -1.88 (inactive) and -2.12 (inactive).

And the z-score [5, 17]?
The z-score was -0.332 and 1.54.

What about the remaining NAD [6] of the same molecule?
The remaining NAD was 10 nM (inactive).

What about the luciferase signal [7] of the same molecule?
The luciferase signal was 40 AU (inactive).

And the z-score [9]?
The z-score was -1.72 (inactive).

Which results are given for `C#CCN[C@@H]1CCc2ccccc21`?
outcome [1]: inactive; outcome [2]: inactive; outcome [3]: inactive; fold change [4, 12]: 0.9 (inactive); fold change [4, 13]: 0.614; cell count [4, 14]: 8560; cell count [4, 15]: 9500; z-score [5, 16]: -0.17 (inactive); z-score [5, 17]: 0.336; remaining NAD [6]: 10 nM (inactive)

What does the source list for `CCCOc1ccc(C(=O)OCCN(CC)CC)cc1N`?
outcome [1]: inactive; outcome [2]: inactive; outcome [3]: inactive; z-score [5, 16]: 0.278 (inactive) and -0.171 (inactive) and -0.393 (inactive); z-score [5, 17]: -0.35 and 0.529 and -1.27; remaining NAD [6]: 10 nM (inactive); luciferase signal [7]: 212 AU (inactive); z-score [9]: 0.735 (inactive) and 0.01 (inactive)

— PubChem BioAssay
